In PubChem BioAssay one finds composite z-score, composite Z-score and z-score data, which are given here for 6 molecules.

For one test, the target named is Albumin (Bos taurus) (UniProt P02769). The test is described as follows: bovine serum albumin binders on microarray, profiling panel, artefact control for SMM control protein annotation, biochemical, small-molecule microarray, Alexa647 label, 635/667 nm fluorescence (AID 1118).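 Further: score merges 667 nm emission intensity and signal-to-noise per printed compound spot.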 The note with it: BSA-A647 binding, fluorescence 635 nm, higher = more signal.
Test [1] can be described thus: small-molecule microarray binders of probe aXIP, primary screen, biochemical, NeuroSMM set, 635/667 nm fluorescence (AID 1119).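 Further: probe is the protein aXip251-270 applied at 1 µg/mL to compound-printed slides; binding of probe to printed compounds measured as 667 nm fluorescence plus signal to noise.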 The note with it: higher = more signal, called active from +8 up or from −8 down.
Test [2] can be described thus: small-molecule binders of probe aNOTCH3, primary screen, biochemical, small-molecule microarray, 635/667 nm fluorescence (AID 1120).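 Further: probe is a biotin-tagged antibody raised against NOTCH3 rather than NOTCH3 protein; score merges spot fluorescence near 667 nm with spot signal to noise.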 The following applies: higher = more signal.
Test [3] can be described thus: small-molecule binders of probe aNOTCH2, primary screen, biochemical, small-molecule microarray, 635/667 nm fluorescence (AID 1121).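 Further: score merges feature fluorescence read at 667 nm with its signal to noise.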 The note with it: higher = more signal.
For test [4], the target named is Carbonic anhydrase 2 (Homo sapiens) (UniProt P00918). Description: CAII small-molecule binders, profiling panel, biochemical, small-molecule microarray, Alexa647-labelled CAII (AID 1122). The following applies: CAII-A647 binding fluorescence, higher = more signal.
The nature of test [5]: COS7 lysate on small-molecule microarray, probe aHis, 635 nm (AID 1123).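 Further: z-score combines 667nm fluorescence intensity with signal-to-noise per printed compound spot.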 The following applies: COS7 cell lysate, fluorescence, higher = more signal.
Test [6] is described as follows: compound binding in COS7 lysate, probe aLAP1, primary screen, cell lysate, small-molecule microarray (AID 1124).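 Further: lysate comes from COS7 cells expressing LAP1 and is applied at 0.3 µg/mL; score merges spot fluorescence near 667 nm with signal-to-noise over triplicate slides.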 The following applies: probe aLAP1, fluorescence, higher = more signal.
Another test has as its system Sam68 (KHDRBS1). Description: Sam68 small-molecule binders, primary screen, biochemical, small-molecule microarray, 635 nm fluorescence (AID 1125).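 Further: score merges 667 nm channel intensity with signal to noise over triplicate slides.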 The note with it: small-molecule microarray binding, higher = more signal.
The test system of test [7] is Chordin-like protein 2 (CHRDL2). The test is described as follows: CHRDL2 small-molecule binders, primary screen, biochemical, small-molecule microarray, 635 nm fluorescence (AID 1126).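 Further: printed compound slides probed with Chrdl2 protein at 4 µg/mL for 1 h at 4 C; score merges 667 nm emission intensity with signal to noise over three replicate slides.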 The following applies: small-molecule microarray binding, fluorescence 635 nm; higher = more signal.
The target in test [8] is Concanavalin-A (Canavalia ensiformis) (UniProt P02866). The test is described as follows: ConA small-molecule binders, primary screen, artefact control for SMM control protein annotation, biochemical, small-molecule microarray, Alexa647 label, 635 nm (AID 1127).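 Further: z combines 667 nm emission intensity with signal-to-noise across three replicate slides.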 The note with it: ConA-A647 binding fluorescence, higher = more signal.
Test [9] is described as follows: anti-His antibody binders, primary screen, artefact control for SMM control protein annotation, biochemical, small-molecule microarray, 635 nm fluorescence (AID 1128).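 Further: score merges feature fluorescence with signal-to-noise for each printed compound spot.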 The note with it: anti-His Alexa647 antibody binding, higher = more signal.
Test [10] deals with Human papillomavirus type 1a E7 protein (residues 1-88). The test is described as follows: HPV1a E7 small-molecule binders, primary screen, biochemical, small-molecule microarray, residues 1-88, 635 nm (AID 1129). The note with it: small-molecule microarray binding, fluorescence 635 nm; higher = more signal.
Test [11] deals with Focal adhesion kinase 1 (Homo sapiens) (UniProt Q05397). Description: small-molecule microarray binders of FAK, primary screen, biochemical, 635/667 nm fluorescence, BSA, DTT (AID 1130).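 Further: composite of spot emission at 667 nm and signal to noise over triplicate slides.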 The note with it: PTK2 binding, 635 nm fluorescence, higher = more signal.
Test [12] concerns Fibrinogen (Alexa647-labelled). The test is described as follows: fibrinogen binders on compound microarrays, profiling panel, artefact control for SMM control-protein annotation, biochemical, small-molecule microarray, 635/667 nm fluorescence (AID 1131).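 Further: z-score merges 667 nm fluorescence with per-spot signal-to-noise over triplicate slides.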 The following applies: fibrinogen-A647 binding fluorescence, higher = more signal.
Test [13] addresses Follistatin (Homo sapiens) (UniProt P19883). Description: follistatin binders on small-molecule microarrays, primary screen, biochemical, small-molecule microarray, 635/667 nm fluorescence (AID 1132). The following applies: FST binding, 635 nm fluorescence, higher = more signal.
For test [14], the target named is Fibroblast growth factor 2 (Homo sapiens) (UniProt P09038). Description: FGF2 binders on small-molecule microarrays, primary screen, biochemical, small-molecule microarray, 635/667 nm fluorescence (AID 1133). The note with it: small-molecule microarray binding, FGF2, fluorescence 635/667; higher = more signal.
Test [15] is described as follows: mitochondrial membrane potential change in A549 cells, profiling panel, cell-based, JC-1 fluorescence, basal, 24 h, 100 nL (AID 1138).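 Further: A549 lung adenocarcinoma cells under basal conditions with no added stimulus; test concentration not given here.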 The following applies: higher = more signal.
The test system of another test is Lefty1. The test is described as follows: Lefty1 binders on small-molecule microarrays, primary screen, biochemical, small-molecule microarray, 635/667 nm fluorescence (AID 1139). The following applies: small-molecule microarray binding, fluorescence 635/667; higher = more signal.
In test [16] the test system is wheat germ agglutinin (Triticum aestivum), Alexa647-labelled. The test is described as follows: wheat germ agglutinin binders on compound microarrays, profiling panel, artefact control for SMM control-protein annotation, biochemical, small-molecule microarray, 635/667 nm fluorescence (AID 1140).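 Further: score merges 667 nm feature emission with signal to noise over triplicate slides.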 The following applies: WGA-A647 binding, 635 nm fluorescence, higher = more signal.

Test [17] addresses Luciferin 4-monooxygenase (Photinus pyralis) (UniProt P08659). The test is described as follows: firefly luciferase enzyme inhibitors, primary screen, biochemical, luminescence, purified enzyme, 2006 set (AID 1141).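 Further: cell-free assay with purified firefly luciferase at 100 ng per well in PBS; test concentration not given here.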 The following applies: SteadyGlo luminescence, 30 min, higher = more signal, called active from +8 up or from −8 down.

Activity calls are given as the source filed them.

Focal adhesion kinase 1 (Homo sapiens), sequence (Q05397 whole entry, looked up): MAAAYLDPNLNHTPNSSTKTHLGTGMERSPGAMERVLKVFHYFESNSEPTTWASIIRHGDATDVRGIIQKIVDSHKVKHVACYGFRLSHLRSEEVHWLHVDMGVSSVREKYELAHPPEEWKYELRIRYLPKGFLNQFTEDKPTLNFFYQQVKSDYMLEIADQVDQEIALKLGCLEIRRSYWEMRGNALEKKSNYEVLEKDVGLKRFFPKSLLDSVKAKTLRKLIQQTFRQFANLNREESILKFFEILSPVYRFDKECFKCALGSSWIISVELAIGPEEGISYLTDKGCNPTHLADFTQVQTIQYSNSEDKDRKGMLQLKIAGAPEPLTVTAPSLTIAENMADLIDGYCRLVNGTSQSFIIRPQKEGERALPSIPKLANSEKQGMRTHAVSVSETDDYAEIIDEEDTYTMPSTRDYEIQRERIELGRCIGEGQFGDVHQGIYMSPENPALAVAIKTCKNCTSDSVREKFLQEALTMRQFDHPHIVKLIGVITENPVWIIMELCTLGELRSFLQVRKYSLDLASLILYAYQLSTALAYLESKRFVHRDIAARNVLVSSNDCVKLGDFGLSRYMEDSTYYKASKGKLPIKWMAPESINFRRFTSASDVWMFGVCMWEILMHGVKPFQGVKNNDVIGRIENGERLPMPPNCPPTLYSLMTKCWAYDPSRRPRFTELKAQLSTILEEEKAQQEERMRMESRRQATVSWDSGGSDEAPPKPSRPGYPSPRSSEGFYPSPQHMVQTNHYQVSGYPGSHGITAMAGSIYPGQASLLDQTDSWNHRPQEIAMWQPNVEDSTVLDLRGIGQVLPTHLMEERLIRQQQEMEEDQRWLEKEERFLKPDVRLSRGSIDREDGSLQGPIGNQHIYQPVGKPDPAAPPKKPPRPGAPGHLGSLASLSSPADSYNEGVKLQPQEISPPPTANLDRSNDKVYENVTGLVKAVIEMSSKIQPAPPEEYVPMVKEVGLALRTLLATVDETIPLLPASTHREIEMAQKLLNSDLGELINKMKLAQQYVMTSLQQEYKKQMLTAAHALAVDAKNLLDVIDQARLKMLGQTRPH
Concanavalin-A (Canavalia ensiformis), sequence (P02866 whole entry, looked up): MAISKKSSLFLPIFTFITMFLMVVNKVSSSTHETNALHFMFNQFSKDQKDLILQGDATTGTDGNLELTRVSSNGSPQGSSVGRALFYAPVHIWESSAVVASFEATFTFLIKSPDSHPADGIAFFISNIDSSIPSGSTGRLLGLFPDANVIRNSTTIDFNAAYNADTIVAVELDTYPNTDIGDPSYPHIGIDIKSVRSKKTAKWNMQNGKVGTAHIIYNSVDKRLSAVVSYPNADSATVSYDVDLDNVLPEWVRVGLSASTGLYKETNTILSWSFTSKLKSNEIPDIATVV
Luciferin 4-monooxygenase (Photinus pyralis), sequence (P08659 whole entry, looked up): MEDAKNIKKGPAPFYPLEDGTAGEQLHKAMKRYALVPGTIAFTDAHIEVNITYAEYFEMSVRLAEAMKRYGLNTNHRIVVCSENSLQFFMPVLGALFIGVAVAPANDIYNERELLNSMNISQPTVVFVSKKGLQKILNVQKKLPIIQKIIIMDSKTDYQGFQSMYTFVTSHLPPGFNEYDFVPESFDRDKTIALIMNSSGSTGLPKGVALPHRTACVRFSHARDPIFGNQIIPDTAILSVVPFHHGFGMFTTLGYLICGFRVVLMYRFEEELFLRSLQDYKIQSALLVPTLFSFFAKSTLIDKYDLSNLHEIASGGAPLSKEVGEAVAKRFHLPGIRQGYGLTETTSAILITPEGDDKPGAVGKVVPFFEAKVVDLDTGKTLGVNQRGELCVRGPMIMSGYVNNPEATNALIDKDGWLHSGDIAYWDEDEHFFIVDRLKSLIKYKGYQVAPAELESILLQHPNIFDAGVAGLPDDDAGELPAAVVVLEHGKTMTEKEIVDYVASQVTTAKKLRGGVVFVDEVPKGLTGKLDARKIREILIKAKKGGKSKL
Fibroblast growth factor 2 (Homo sapiens), sequence (P09038 whole entry, looked up): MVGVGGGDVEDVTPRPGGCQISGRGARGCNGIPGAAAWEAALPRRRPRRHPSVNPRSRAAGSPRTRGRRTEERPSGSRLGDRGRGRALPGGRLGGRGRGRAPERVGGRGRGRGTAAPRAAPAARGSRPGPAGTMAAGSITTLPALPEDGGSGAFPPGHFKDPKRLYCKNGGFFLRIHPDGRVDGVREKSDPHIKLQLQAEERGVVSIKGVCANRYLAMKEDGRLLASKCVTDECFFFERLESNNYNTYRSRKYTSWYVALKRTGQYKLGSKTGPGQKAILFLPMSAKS
Albumin (Bos taurus), sequence (P02769 whole entry, looked up): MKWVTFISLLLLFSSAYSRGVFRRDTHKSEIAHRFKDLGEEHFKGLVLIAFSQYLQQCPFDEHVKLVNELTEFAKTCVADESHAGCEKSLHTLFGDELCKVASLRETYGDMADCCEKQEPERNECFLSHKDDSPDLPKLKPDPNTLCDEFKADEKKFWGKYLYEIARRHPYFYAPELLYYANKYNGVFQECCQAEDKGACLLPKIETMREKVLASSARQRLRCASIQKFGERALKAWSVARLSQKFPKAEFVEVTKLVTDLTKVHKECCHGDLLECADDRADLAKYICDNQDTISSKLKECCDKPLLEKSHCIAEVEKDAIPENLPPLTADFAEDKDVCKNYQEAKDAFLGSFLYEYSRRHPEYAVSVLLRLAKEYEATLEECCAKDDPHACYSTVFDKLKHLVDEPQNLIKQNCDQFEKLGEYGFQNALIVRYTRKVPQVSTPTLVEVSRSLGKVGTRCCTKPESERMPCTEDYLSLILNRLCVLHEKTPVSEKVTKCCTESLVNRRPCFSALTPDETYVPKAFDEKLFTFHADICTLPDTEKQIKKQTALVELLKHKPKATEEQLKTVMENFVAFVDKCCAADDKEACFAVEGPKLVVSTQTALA
Follistatin (Homo sapiens), sequence (P19883 whole entry, looked up): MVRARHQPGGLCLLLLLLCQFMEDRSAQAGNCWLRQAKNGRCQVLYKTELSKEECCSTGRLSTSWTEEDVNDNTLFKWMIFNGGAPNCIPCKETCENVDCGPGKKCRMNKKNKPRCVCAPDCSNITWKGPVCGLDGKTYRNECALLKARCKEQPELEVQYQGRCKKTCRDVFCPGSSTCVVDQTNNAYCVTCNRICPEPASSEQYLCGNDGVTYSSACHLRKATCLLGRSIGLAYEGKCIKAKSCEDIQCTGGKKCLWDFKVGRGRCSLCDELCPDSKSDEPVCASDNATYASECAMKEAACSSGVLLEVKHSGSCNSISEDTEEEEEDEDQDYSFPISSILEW

In the case of `COCCCNC(=O)[C@@]1(Sc2ccc(C)cc2)CC(=O)N(C2Cc3ccccc3C2)[C@@H]1c1ccc(CO)cc1`, the composite z-score with Albumin (Bos taurus) is 0.0753; in [2] it was -0.157; in test [3], -0.181; in test [4], 0.748; in test [5], 0.537; in test [6], 0.352. Further, the composite z-score was 0.209 in the test with Sam68 (KHDRBS1); -1.86 in test [7]; 0.163 in test [8]; 0.72 in test [9]; 0.336 in [10]; -0.296 in test [11]. In addition, the composite z-score in test [12] is -0.841; in test [13], -1.22; in test [14] it was -1.35; in the test on Lefty1, -1.1; in test [16] it was -1.47. Besides, the composite Z-score in test [1] is 1.23 (inactive). For the same molecule, the z-score in [15] is -0.318; in test [17] it was 0.925 (inactive).

For the molecule `C=CC[C@@]1(C(=O)NCCCOC)N=C(c2ccc(OCCCO)cc2)O[C@@H]1c1ccccc1`, the composite z-score came out at 0.8 in the test with Albumin (Bos taurus); 0.169 in test [2]; 0.0977 in test [3]; 0.597 in test [4]; 3.2 in test [5]; 0.601 in test [6]. The composite z-score was 0.316 in the test with Sam68 (KHDRBS1); -0.919 in test [7]; 0.174 in test [8]; 2.85 in test [9]; 1.19 in test [10]; 0.166 in test [11]. Besides, the composite z-score in test [12] is -0.273; in test [13], 1.3; in test [14], 0.594; in the test with Lefty1, -0.476; in [16], 0.471. Also, in [1], the composite Z-score was 0.604 (inactive). In addition, the z-score in [15] was 0.565; in test [17], -0.589 (inactive).

Consider `O=C(O)[C@@H]1C[C@@H]2C(=O)N3CCC[C@H]3C(=O)N2[C@@H]1c1ccc(O)cc1`, for which the composite z-score is -0.0352 with Albumin (Bos taurus); 0.0927 in [2]; -0.0126 in test [3]; 0.579 in [4]; 0.538 in [5]; 0.619 in [6]. Besides, the composite z-score in the test with Sam68 (KHDRBS1) is 0.721; in test [7] it was 0.931; in test [8], 0.878; in [9], 2.3; in test [10] it was 0.258; in test [11], 0.251. In addition, the composite z-score in test [12] is -0.0516; in [13] it was 1.42; in [14] it was 1.07; in the test with Lefty1, 0.824; in test [16], 0.0465. In addition, the composite Z-score in test [1] is 0.309 (inactive). The z-score in [15] is -0.269; in test [17] it was -0.985 (inactive).

Consider `COCCOC(=O)N1C(=O)[C@@]2(c3cc(C#CC4(O)CCCCCC4)ccc31)[C@H](C(=O)N1CCc3cc(OC)c(OC)cc3C1)[C@H]1C(=O)O[C@H](c3ccccc3)[C@H](c3ccccc3)N1[C@@H]2c1ccc(OCCO)cc1`, for which the composite z-score with Albumin (Bos taurus) was 0.121; in test [2], -0.021; in test [3], -0.0617; in test [4], 0.515; in test [5], 0.535; in test [6] it was 0.272. Moreover, the composite z-score in the test with Sam68 (KHDRBS1) is 1.31; in [7] it was 0.666; in test [8] it was 1.12; in test [9], 0.244; in test [10], 0.867; in [11] it was 1.06. The composite z-score in test [12] worked out at 0.682; in [13] it was 1.29; in [14] it was 1.32; in the test with Lefty1 it was 1.23; in [16], 0.475. Also, the composite Z-score in test [1] was 0.28 (inactive). The z-score in [15] is -1.11; in test [17] it was -1.07 (inactive).

For the molecule `CCCCCCCCCCC(O)C1C=CC2C(=O)N(c3ccccc3)C(=O)C2N1Nc1ccc(C#N)cc1` (stereo not given), the composite z-score came out at 0.957 with Albumin (Bos taurus); 0.286 in test [2]; 0.0169 in [3]; 0.562 in [4]; 1.53 in test [5]; 0.906 in test [6]. The composite z-score was 1.34 in the test on Sam68 (KHDRBS1); -0.842 in test [7]; 1.12 in [8]; -0.0221 in [9]; 1.18 in [10]; 0.464 in test [11]. Also, the composite z-score in test [12] came to 0.989; in test [13], 0.652; in test [14] it was 0.429; with Lefty1, 0.0328; in test [16] it was 1.13. For the same molecule, in [1], the composite Z-score is 0.338 (inactive). For the same molecule, the z-score in test [15] was 3.49; in test [17], 0.675 (inactive).

As to `CCOC(=O)C[C@H]1[C@H](OC(=O)c2cc3ccccc3oc2=O)[C@@H](NC(=O)c2ccccc2)c2cc(OCCCO)ccc2N1C(=O)c1ccccc1`, the composite z-score in the test with Albumin (Bos taurus) is -0.122; in test [2], -0.0199; in test [3] it was -0.147; in test [4] it was -0.129; in test [5], 0.236; in test [6] it was -0.155. In addition, the composite z-score worked out at 0.64 in the test on Sam68 (KHDRBS1); 0.498 in test [7]; 0.535 in test [8]; 0.29 in [9]; 0.828 in test [10]; 0.138 in test [11]. For the same molecule, the composite z-score in test [12] was found to be 0.37; in test [13], 0.744; in [14] it was 1.18; with Lefty1, 0.443; in [16], 0.0432. For the same molecule, the composite Z-score in test [1] is 0.0916 (inactive). Besides, the z-score in [15] is -0.816; in test [17], 0.713 (inactive).
